In the library only some 1.4% were active in any assay of this set; here they are far more common.
SARS PLP yeast: SARS-CoV PLP inhibition in yeast; S. cerevisiae expressing SARS-CoV PLpro, growth rescue; Potency, µM (titrated, usually from 32.9 µM), inactives show at the highest dose activity, positive = growth rescue, hits mostly activators; actives 0.19% (n = 330,000); AID 485353; calls by dose curve; also: 0% is about no effect; nearly all actives have a fitted effect of over 55% in size
Vaccinia mCherry: vaccinia inhibition (mCherry reporter). Vaccinia virus mCherry reporter infection, fluorescence. Potency, µM (titrated, usually from 36.5 µM), for inactives: at the highest dose activity change, negative = inhibition, hits mostly inhibitors. actives 0.63% (n = 310,000). AID 720579; calls by dose curve; tested in A549 cells; also: % is scaled to controls: 0 for no effect and ±100 for the full control effect; nearly all actives have a fitted effect of over 35% in size
AmpC detergent: AmpC beta-lactamase inhibition with detergent present; P00811; actives 0.041% (n = 370,000); AmpC hydrolysis of nitrocefin, absorbance 480 nm, 0.01% Triton; Potency, µM (titrated, usually from 114 µM), for inactives: top-dose activity change, negative = inhibition, actives largely listed as inhibitors;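 also: 0% = no-compound wells and -100% = no-enzyme wells; nearly all actives have a fitted effect of over 25% in size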
Target sequence (P00811 whole entry, looked up): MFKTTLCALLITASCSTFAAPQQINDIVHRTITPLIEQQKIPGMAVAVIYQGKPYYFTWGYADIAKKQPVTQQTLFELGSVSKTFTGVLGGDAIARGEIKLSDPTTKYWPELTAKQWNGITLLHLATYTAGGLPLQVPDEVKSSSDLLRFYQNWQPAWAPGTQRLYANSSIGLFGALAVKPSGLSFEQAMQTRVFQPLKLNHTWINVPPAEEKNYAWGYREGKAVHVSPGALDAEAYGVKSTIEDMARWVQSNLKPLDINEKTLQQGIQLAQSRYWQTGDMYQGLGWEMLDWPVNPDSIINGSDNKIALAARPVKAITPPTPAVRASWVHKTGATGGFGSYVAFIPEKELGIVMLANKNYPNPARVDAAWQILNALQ
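AmpC (5.3 nM in the dispensed reagent) in 20 mM phosphate pH 7.0 with 0.01% (detergent screen) or 0.0001% Triton X-100 was preincubated with compounds for 15 min at room temperature. Nitrocefin was then added from an 800 uM solution, and hydrolysis was followed at 480 nm.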
AMA1 RON2 block: AMA1-RON2 (P. falciparum) interaction inhibition | actives 0.2% (n = 360,000) | Potency, µM (titrated, usually from 58.2 µM), inactives show at the highest dose activity change, negative = inhibition, usual class: inhibitors | AlphaScreen AMA1-biotinylated RON2 peptide binding;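 also: 0% = vehicle wells and -100% = peptide control; nearly all actives have a fitted effect of over 45% in size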
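AMA1 (3D7) with his tag at 25 nM final met compounds first, then biotinylated RON2 peptide at 25 nM; detection used donor plus acceptor beads, 10 µg/mL apiece, read by AlphaScreen after 30 min at room temperature.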
Vaccinia Venus: inhibitors of vaccinia virus (Venus reporter); Vaccinia virus Venus reporter expression, fluorescence; Potency, µM (top dose mostly 36.5 µM), for the others: at the highest dose activity change, negative = inhibition, actives largely listed as inhibitors; actives 0.46% (n = 330,000); AID 720580; calls by dose curve; tested in A549 cells; also: % is scaled to controls: 0 for no effect and ±100 for the full control effect; nearly all actives have a fitted effect of over 30% in size
AmpC no deterg: AmpC beta-lactamase inhibition without detergent. P00811. AmpC nitrocefin hydrolysis, absorbance 480 nm, 0.0001% Triton. Potency, µM (doses to about 57.1 µM), inactives show top-dose activity change, negative = inhibition, actives largely listed as inhibitors. actives 0.52% (n = 330,000);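 also: plate controls were no compound for no effect and no enzyme for full effect; nearly all actives have a fitted effect of over 20% in size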
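AmpC (5.3 nM in the dispensed reagent) in 20 mM phosphate pH 7.0 with 0.01% (detergent screen) or 0.0001% Triton X-100 was preincubated with compounds for 15 min at room temperature. Nitrocefin was then added from an 800 uM solution, and hydrolysis was followed at 480 nm.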
The depositor's hits bear a star; i = inactive; ? = inconclusive; / = no result given; [ ] = another dose, or the depositor's remark. Unless noted, calls follow the shape of the dose curve; as a rule, active = well fitted curve in the direction sought with a large enough effect; inconclusive = small, poorly fitted or top-dose-only effect, or another doubt; inactive = no such curve, though single readings can be large; an effect the other way counts as inactive or inconclusive. Potency is read from the fitted curve at half-maximal effect.

SMILES | SARS PLP yeast | Vaccinia mCherry | AmpC detergent | AMA1 RON2 block | Vaccinia Venus | AmpC no deterg
COc1cc(=O)n2c(c1C(=O)N(C)Cc1nonc1C)CCN(Cc1cccc3ccccc13)CC2 | / | -15.6% | / | / | 2.1% | /
Cc1ccc(N=Cc2cc(Cc3ccccc3Cl)cc([N+](=O)[O-])c2O)c(O)c1 | -18.3% | / | 4.1% | 10µM* | / | -45.1%
O=C(C[n+]1ccc2ccccc2c1)c1ccc(F)cc1 | / | -10.1% | / | / | -27.9% | /
CN1CCOc2cc(S(=O)(=O)N3CCN(c4nc(-c5cccs5)nc5ccccc45)CC3)ccc21 | / | i | / | / | -18.5% | /
COc1ccc(C2=NN(c3nc(-c4ccccc4)c(CC(=O)O)s3)C(c3ccco3)C2)cc1 (stereo not drawn) | -6.9% | i | -13.7% | -3.7% | 25.9% | 14.1µM*
c1ccc(N=Nc2ccc3cccccc2-3)cc1 | / | -23.8% | / | 4.47µM* | -2.2% | /
COc1ccccc1CCc1nnc(CCC(=O)NC(C)Cc2ccsc2)o1 (stereo not drawn) | 0.4% | 1.12µM* | -6.9% | 13.3% | 1.78µM* | 88.5%
O=C(NC(=S)Nc1nc(-c2ccccc2)cs1)c1cccs1 | -21.5% | -10.5% | 0.2% | 22.0% | -6.9% | -33.1%
Cc1cccc2cccnc12 | 0.6% | -13.7% | -5.1% | 3.6% | -7.9% | -6.2%
COc1ccc(N=C2C(=Nc3ccc(OC)cc3)N(c3ccc(OC)cc3)C(=S)N2C)cc1 | -2.1% | -8.1% | 1.7% | 6.7µM* | -15.8% | 10.8%
O=[N+]([O-])c1ccc(/C=N/N2CCN(Cc3ccccc3)CC2)cc1 | 7.8% | / | -1.5% | 25.1µM* | / | -12.0%
COc1ccc(/C=N/Nc2cc(C)nc3ccccc23)cc1 | 1.4% | ? | -6.3% | 6.2% | ? | -0.9%
N#Cc1c(-c2c(Cl)cccc2Cl)noc1/C=C/Nc1ccc(C(=O)O)cc1 | 3.0% | i | 2.2% | 13.8% | -16.8% | 17.8µM*
COc1ccc(C2CC(c3ccccc3Cl)=NN2c2ccc(S(N)(=O)=O)cc2)cc1 (stereo not drawn) | 2.7% | 12.6µM* | / | 45.6% | ? | -2.9%
CN(Cc1ccc(Cl)c(Cl)c1)C(C(=O)NCc1ccccc1)c1ccco1 (stereo not drawn) | / | ? | / | -12.3% | -5.0% | /
O=C(Nc1ccccc1)c1sc2cc(C(F)(F)F)cnc2c1-c1cccs1 | -7.0% | -15.5% | 1.0% | 2.1% | -7.2% | 4.47µM*
COc1cc(NC(=O)N2CCc3nc(NCc4cccc(Oc5ccccc5)c4)ncc3C2)cc(OC)c1OC | / | 10µM* | / | -26.3% | ? | /
CCOc1ccc(-c2cc(C(=O)Nc3ccc(C)c(NS(C)(=O)=O)c3)[nH]n2)c(C)c1 | / | 11.2µM* | / | -2.4% | ? | /
C#CCOCCOCCOCCNc1nc(N2CCN(C(=O)CCCCCCCCCCNC(=O)[C@H]([C@@H](C)CC)n3cc(CCCCN=C(N)N)nn3)CC2)nc(N2CCN(C(=O)CCCCCCCCCCNC(=O)[C@H](CO)n3cc(CCCCCN)nn3)CC2)n1 | -2.9% | ? | -5.9% | ? | 7.08µM* | 177.5%
O=[N+]([O-])c1ccc(Cl)cc1Sc1nc2ccccc2o1 | -13.5% | -27.2% | -13.2% | ? | -12.1% | -19.1%
Cc1ccccc1NC(=O)/C(=C/c1cccs1)NC(=O)c1ccco1 | 9.4% | i | 1.4% | -8.2% | -10.0% | -8.9%
O=C(NCCn1cc(SCc2ccccc2Cl)c2ccccc21)c1cccs1 | / | -9.2% | 1.3% | / | -13.7% | /
Cc1cnc(-n2ncc(C(=O)NCc3ccncc3)c2C2CC2)nc1-c1cccs1 | / | ? | / | / | -27.5% | /
Cc1cc(C(=O)CSc2nn(-c3ccccc3)c(=S)s2)c(C)n1Cc1ccco1 | 2.4% | / | -0.4% | 0.7% | / | 28.2µM*
O=C(CN1C(=O)c2ccccc2C1=O)NCc1ccccn1 | -4.4% | -10.1% | ? | 87.3% | -6.9% | -11.9%
SMILES | SARS PLP yeast | Vaccinia mCherry | AmpC detergent | AMA1 RON2 block | Vaccinia Venus | AmpC no deterg
CC(=O)[C@H]1CCC2C3CC[C@H]4C[C@@H](O)CC[C@]4(C)C3CC[C@@]21C (stereo partly drawn) | -5.7% | i | / | -19.9% | -10.1% | -15.6%
CCCCCCCCCC[n+]1ccc(/C=C/c2c(C)[nH]c3ccccc23)cc1 | / | ? | / | / | 397.9% | /
CCC1CN(CCNC(=O)C2CCCCN2C)Cc2cc(OC)ccc2O1 (stereo not drawn) | / | -12.6% | / | / | 5.7% | /
OC(CNCCC1C=Nc2ccccc21)Cn1c2ccc(Cl)cc2c2cc(Cl)ccc21 (stereo not drawn) | -40.8% | 20µM* | 1.3% | ? | ? | 2.5%
CS(=O)(=O)c1ccc(-c2ccc3c(c2)CC(CNC(=O)C2(N4CCOCC4)CCCCC2)O3)cc1 (stereo not drawn) | / | -14.5% | / | / | ? | /
O=C1c2ccccc2C(=O)c2cc(S(=O)(=O)Nc3ccccc3)ccc21 | 3.7% | -28.6% | -11.8% | -29.9% | -17.8% | 28.2µM*
O=[N+]([O-])c1ccc(Sc2nc3ccccc3o2)c([N+](=O)[O-])c1 | -37.3% | ? | ? | 26.7µM* | ? | -23.7%
CC(C)c1c(C(=O)NCC2(N3CCCCC3)CCCC2)cnn1-c1nccc(-c2ccco2)n1 | / | -14.6% | / | / | -10.7% | /
Cc1c(/C=N\NC(=O)C2COc3ccccc3O2)c2ccccc2n1C (stereo not drawn) | -32.1% | -21.1% | 3.5% | -3.6% | ? | -22.4%
Cc1cc(C)c2c(NC(=S)NC(=O)c3ccccc3)nn(C)c2n1 | 14.7% | i | ? | 5.9% | -2.3% | 20.1%
COc1cccc(CNC(=O)c2nnn(CC(=O)Nc3ccc4c(c3)OCO4)c2N)c1 | -0.2% | / | 1.2% | 4.1% | / | -59.7%
COc1ccccc1CCNc1ncnc2sc(C(=O)N3CCCN(C=O)CC3)c(C)c12 | / | -12.8% | / | / | -6.3% | /
COc1cc(CN2CCC3(CCC(CNC(=O)c4ccco4)O3)CC2)ccc1O (stereo not drawn) | / | i | / | / | -5.3% | /
O=c1[nH]nc(SCCS(=O)(=O)c2ccc(F)cc2)n1-c1ccc2c(c1)OCCO2 | 0.3% | ? | 4.3% | 5.4% | 1.58µM* | -25.6%
Cc1ccc(C2CC(c3ccc(C)cc3)n3nc(N)nc3N2)cc1 (stereo not drawn) | -4.1% | -14.7% | ? | 8.9% | -1.4% | 44.7µM*
O=C(CNC(=O)c1ccc2c(c1)OCO2)N/N=C/c1cc(Br)ccc1O | 0.4% | 1.58µM* | -11.0% | 42.6% | ? | -34.0%
C=CC(=O)N1C/C(=C/c2ccccc2)C(=O)/C(=C\c2ccccc2)C1 | / | ? | / | -24.2% | 8.91µM* | /
Cc1ccc(-n2c(-c3ccccc3)nsc2=NC#N)cc1 | / | 3.55µM* | / | / | 4.47µM* | /
Cc1ncc2c(c1CNC(=O)/C=C/c1cccs1)CCN(C(=O)C1CC(=O)OC13CCCCC3)C2 (stereo not drawn) | / | -12.9% | / | / | 9.2% | /

Screening data as filed in PubChem.
